We go through three compounds from PubChem BioAssay (NCATS).

Results filed as inconclusive are left out. Active and inactive are the calls of the source. The call rests on the fitted dose curve; in most records, active means well fitted inhibition curve with a large enough effect; inconclusive means small, poorly fitted or top-dose-only effect; inactive means flat fitted curve, though single readings scatter.
On the % scale 0 is the no-effect control and ±100 the full control effect.

The nature of the experiment: P-glycoprotein substrates identified in KB-8-5-11 adenocarcinoma cell line, qHTS therapeutic library screen (AID 1346987). Further: nearly all actives have a fitted effect of over 65% in size. The note with it: KB-8-5-11 (P-gp overexpressing) viability, CellTiter-Glo, 72 h; series mostly up to 44.5 µM; activity change, negative = cytotoxicity: at the top concentration. The essentials:
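KB-8-5-11: colchicine-selected sub-line of KB-3-1 over-expressing P-gp; assay medium lacked colchicine. 72 h drug exposure at 37 degree C, CellTiter-Glo.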
On the technique in general: Quantitative high-throughput screening tests each substance at several concentrations.
With `N#C/C(=C1/SC[C@@H](c2ccc(Cl)cc2Cl)S1)n1ccnc1`, the “activity change, negative = cytotoxicity” value is -104% (inactive).
For `O=C(NN1CCCC1)NS(=O)(=O)c1ccc(Cl)cc1`, the “activity change, negative = cytotoxicity” value is 4.15% (inactive).
As for `Cn1cc(S(C)=O)c(=O)c2ccc(F)cc21` (stereo not drawn), the “activity change, negative = cytotoxicity” value was 1.28% (inactive).
